The values below come from PubChem BioAssay (EPA / NIEHS).

Calls of active or inactive are those of the source. The calls were made as follows: active = hit-call score of the fitted dose curve at least 0.9, where 1 is the maximum; inactive = score below 0.9.

Details in all cases: mRNA level, 48 h; actives raise or lower the signal
Read-out in one test: MYC, MYC (gene 4609)
The test is described as follows: LTEA_HepaRG_MYC: Life Technologies and Expression Analysis (LTEA) Assay for MYC using HepaRG (AID 2283518). The procedure, abridged:
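Differentiated HepaRG cells exposed 48 h in serum-free induction medium to 8 concentrations (top 100 uM, half-log steps; 0.5% DMSO), duplicate. MYC mRNA measured by Fluidigm qRT-PCR, normalized to ACTB, GAPDH, POLR2A; bidirectional fit versus DMSO.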

Read-out in test [1]: matrix metalloproteinase-3 (MMP3), MMP3 (gene 4314)
The test is described as follows: LTEA_HepaRG_MMP3: Life Technologies and Expression Analysis (LTEA) Assay for matrix metalloproteinase-3 (MMP3) using HepaRG (AID 2283519). The procedure, abridged:
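HepaRG, human; 48 h dosing, 8 conc. (max 100 uM, half-log), duplicate, 0.5% DMSO. Readout: MMP3 transcript by Fluidigm TaqMan qRT-PCR, ACTB/GAPDH/POLR2A-normalised. Gain or loss fitted vs DMSO.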

Read-out in test [2]: Paternally Expressed 10 (PEG10), PEG10 (gene 23089)
The test is described as follows: LTEA_HepaRG_PEG10: Life Technologies and Expression Analysis (LTEA) Assay for Paternally Expressed 10 (PEG10) using HepaRG (AID 2283520). The essentials:
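HepaRG, 48 h post-plating → serum-free induction medium → 48 h chemical exposure (duplicate, 8-pt, max 100 uM, half-log, 0.5% DMSO) → lysis in RLT → TaqMan qRT-PCR for PEG10, ACTB/GAPDH/POLR2A normalisation.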

Read-out in test [3]: Nuclear factor NF-kappa-B p105 subunit (Homo sapiens) (UniProt P19838)
The test is described as follows: LTEA_HepaRG_NFKB1: Life Technologies and Expression Analysis (LTEA) Assay for Nuclear Factor Kappa B Subunit 1 (NFKB1) using HepaRG (AID 2283521). The procedure, abridged:
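NFKB1 transcript was measured by TaqMan qRT-PCR on Fluidigm arrays, normalised to three housekeeping genes and fitted in both directions against 0.5% DMSO. HepaRG cells were dosed in duplicate for 48 h in serum-free induction medium, eight half-log steps from 100 uM.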

Read-out in test [4]: Protein phosphatase 2A (PPP2R4), PTPA (gene 5524)
Briefly: LTEA_HepaRG_PPP2R4: Life Technologies and Expression Analysis (LTEA) Assay for Protein phosphatase 2A (PPP2R4) using HepaRG (AID 2283522). The essentials: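 Readout is PPP2R4 transcript level by microfluidic qRT-PCR after 48 h chemical treatment of human HepaRG liver cells. Concentrations spanned 100 uM downward in half-log steps; gain or loss of signal was fitted relative to DMSO.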

Read-out in test [5]: Phosphatase and tensin (PTEN), PTEN (gene 5728)
Briefly: LTEA_HepaRG_PTEN: Life Technologies and Expression Analysis (LTEA) Assay for Phosphatase and tensin (PTEN) using HepaRG (AID 2283523). The procedure, abridged:
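Read-out is PTEN transcript level by multiplexed TaqMan qRT-PCR after 48 h chemical treatment of human HepaRG cultures in serum-free induction medium. Concentrations spanned 100 uM downward in half-log steps, 0.5% DMSO throughout; activity fitted in both directions against vehicle.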

Read-out in test [6]: solute carrier (SLC22A1), SLC22A1 (gene 6580)
Briefly: LTEA_HepaRG_SLC22A1: Life Technologies and Expression Analysis (LTEA) Assay for solute carrier (SLC22A1) using HepaRG (AID 2283524). The procedure, abridged:
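HepaRG (human liver line), 48 h dosing in serum-free induction medium; 8 conc., half-log down from 100 uM, 0.5% DMSO vehicle, duplicates. Endpoint: SLC22A1 mRNA, qRT-PCR, housekeeping-normalized; gain/loss fit vs DMSO.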

Read-out in test [7]: Pyruvate Dehydrogenase Kinase 4 (PDK4), PDK4 (gene 5166)
The test is described as follows: LTEA_HepaRG_PDK4: Life Technologies and Expression Analysis (LTEA) Assay for Pyruvate Dehydrogenase Kinase 4 (PDK4) using HepaRG (AID 2283525). The essentials:
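In this multiplexed human HepaRG expression assay, cells are treated 48 h with test chemicals across an eight-point range starting at 100 uM. PDK4 mRNA changes, normalized to ACTB/GAPDH/POLR2A, are fitted in both directions relative to vehicle.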

Read-out in test [8]: NAD(P)H dehydrogenase [quinone] 1 (NQO1), NQO1 (gene 1728)
Briefly: LTEA_HepaRG_NQO1: Life Technologies and Expression Analysis (LTEA) Assay for NAD(P)H dehydrogenase [quinone] 1 (NQO1) using HepaRG (AID 2283526). The procedure, abridged:
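HepaRG, 48 h post-plating → serum-free induction medium → test chemical 48 h (duplicate, 100 uM top, half-log x8, 0.5% DMSO) → RNA isolation → qRT-PCR, ACTB/GAPDH/POLR2A normalization; bidirectional curve fit vs DMSO baseline.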

Read-out in test [9]: Nuclear factor erythroid 2-related factor 2 (Homo sapiens) (UniProt Q16236)
The test is described as follows: LTEA_HepaRG_NFE2L2: Life Technologies and Expression Analysis (LTEA) Assay for Nuclear factor erythroid 2-related factor 2 (NFE2L2) Transcription Factor using HepaRG (AID 2283527). The essentials:
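Transcript level of NFE2L2 is the read-out, measured by microfluidic TaqMan qRT-PCR and normalized to three housekeeping genes. Human HepaRG cultures received test chemical for 48 h at up to 100 uM in half-log steps. Gain or loss of signal is fitted relative to 0.5% DMSO.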

Read-out in test [10]: succinate dehydrogenase complex iron sulfur subunit B (SDHB), SDHB (gene 6390)
The test is described as follows: LTEA_HepaRG_SDHB: Life Technologies and Expression Analysis (LTEA) Assay for succinate dehydrogenase complex iron sulfur subunit B (SDHB) using HepaRG (AID 2283528). The procedure, abridged: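 SDHB transcript level read by TaqMan qRT-PCR, housekeeping-normalised (ACTB, GAPDH, POLR2A), after 48 h chemical treatment of plated HepaRG cells; eight concentrations top 100 uM, half-log steps, 0.5% DMSO, duplicates; fitted both directions against DMSO.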

Read-out in test [11]: sulfotransferase 2A1 (SULT2A1), SULT2A1 (gene 6822)
Briefly: LTEA_HepaRG_SULT2A1: Life Technologies and Expression Analysis (LTEA) Assay for sulfotransferase 2A1 (SULT2A1) using HepaRG (AID 2283531). The procedure, abridged: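 HepaRG human liver cells, 48 h exposure in serum-free induction medium to 8 half-log concentrations topping at 100 µM (0.5% DMSO), duplicate wells. SULT2A1 mRNA measured by TaqMan qRT-PCR, normalized to ACTB/GAPDH/POLR2A; bidirectional fit against DMSO.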

Read-out in test [12]: Transforming Growth Factor (TGFA), TGFA (gene 7039)
The test is described as follows: LTEA_HepaRG_TGFA: Life Technologies and Expression Analysis (LTEA) Assay for Transforming Growth Factor (TGFA) using HepaRG (AID 2283532). The essentials: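 HepaRG (human liver line), 48 h exposure, 8 conc. half-log down from 100 uM, 0.5% DMSO vehicle, duplicates; serum-free induction medium. TGFA mRNA by TaqMan qRT-PCR, ACTB/GAPDH/POLR2A normalization; gain/loss fit vs DMSO.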

Read-out in test [13]: Transforming Growth Factor (TGFB1), TGFB1 (gene 7040)
Briefly: LTEA_HepaRG_TGFB1: Life Technologies and Expression Analysis (LTEA) Assay for Transforming Growth Factor (TGFB1) Transporter using HepaRG (AID 2283533). The essentials: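 Differentiated HepaRG cells exposed 48 hr in serum-free induction medium to eight half-log concentrations up to 100 uM (0.5% DMSO), duplicate; TGFB1 mRNA by TaqMan qRT-PCR normalised to ACTB, GAPDH, POLR2A; bidirectional fit against DMSO.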

Read-out in a further test: TIMP1, TIMP1 (gene 7076)
The test is described as follows: LTEA_HepaRG_TIMP1: Life Technologies and Expression Analysis (LTEA) Assay for TIMP1 using HepaRG (AID 2283534).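 As to outcome: TaqMan qRT-PCR signal normalized to ACTB GAPDH and POLR2A housekeeping genes.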 The essentials:
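Differentiated HepaRG cells exposed 48 h in serum-free induction medium, duplicates, eight half-log concentrations from 100 uM in 0.5% DMSO. TIMP1 mRNA by qRT-PCR normalized to ACTB, GAPDH, POLR2A; bidirectional fitting against DMSO.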

Read-out in test [14]: Tumor necrosis factor receptor 1 (TNFRSF1A), TNFRSF1A (gene 7132)
The test is described as follows: LTEA_HepaRG_TNFRSF1A: Life Technologies and Expression Analysis (LTEA) Assay for Tumor necrosis factor receptor 1 (TNFRSF1A) using HepaRG (AID 2283535). The essentials: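 Differentiated HepaRG cells in serum-free induction medium, exposed 48 h in duplicate to 8 half-log concentrations up to 100 uM in 0.5% DMSO. TNFRSF1A mRNA by Fluidigm TaqMan qRT-PCR, normalized to ACTB, GAPDH, POLR2A; bidirectional fit.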

Read-out in test [15]: Thyroid Hormone Responsive (THRSP), THRSP (gene 7069)
The test is described as follows: LTEA_HepaRG_THRSP: Life Technologies and Expression Analysis (LTEA) Assay for Thyroid Hormone Responsive (THRSP) using HepaRG (AID 2283536). The essentials: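 mRNA induction or loss relative to 0.5% DMSO vehicle was fitted bidirectionally across an eight-point curve whose highest exposure was 100 uM. Human HepaRG liver cells received chemicals in duplicate over 48 h before RNA extraction.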

Read-out in test [16]: UDP glucuronosyltransferase (UGT1A1), UGT1A1 (gene 54658)
Briefly: LTEA_HepaRG_UGT1A1: Life Technologies and Expression Analysis (LTEA) Assay for UDP glucuronosyltransferase (UGT1A1) using HepaRG (AID 2283538). The essentials: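 Readout is UGT1A1 transcript level by qRT-PCR, normalized to three housekeeping genes, after 48 h chemical treatment of HepaRG cells. Concentrations ran from 100 uM down in half-log steps with 0.5% DMSO, and gain or loss relative to DMSO was fitted.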

Read-out in test [17]: UDP glucuronosyltransferase (UGT1A6), UGT1A6 (gene 54578)
The test is described as follows: LTEA_HepaRG_UGT1A6: Life Technologies and Expression Analysis (LTEA) Assay for UDP glucuronosyltransferase (UGT1A6) using HepaRG (AID 2283539). The essentials:
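Differentiated HepaRG cells, ~100,000/well, were exposed for 48 h in serum-free induction medium with 0.5% DMSO to 8-point half-log series topping at 100 uM, in duplicate. mRNA measured by Fluidigm TaqMan qRT-PCR, normalized to ACTB, GAPDH and POLR2A.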

Chain of Nuclear factor erythroid 2-related factor 2 (Homo sapiens) (Q16236 whole entry, looked up): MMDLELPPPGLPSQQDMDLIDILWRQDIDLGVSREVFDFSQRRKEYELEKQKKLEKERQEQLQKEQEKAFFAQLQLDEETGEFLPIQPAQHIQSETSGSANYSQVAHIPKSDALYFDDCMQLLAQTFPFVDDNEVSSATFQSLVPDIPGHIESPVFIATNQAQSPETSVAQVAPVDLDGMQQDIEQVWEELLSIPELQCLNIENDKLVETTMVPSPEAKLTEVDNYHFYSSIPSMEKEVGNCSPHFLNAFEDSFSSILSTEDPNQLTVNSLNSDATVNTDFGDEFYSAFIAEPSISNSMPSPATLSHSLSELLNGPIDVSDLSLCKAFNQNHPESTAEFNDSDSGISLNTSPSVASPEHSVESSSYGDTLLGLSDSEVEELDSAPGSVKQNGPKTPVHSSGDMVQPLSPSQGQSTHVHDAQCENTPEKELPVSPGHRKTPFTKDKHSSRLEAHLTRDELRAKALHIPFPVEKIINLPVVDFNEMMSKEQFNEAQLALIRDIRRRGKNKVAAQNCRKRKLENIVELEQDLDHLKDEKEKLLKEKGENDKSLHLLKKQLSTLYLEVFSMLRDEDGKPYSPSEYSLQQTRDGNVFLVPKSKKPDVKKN
Chain of Nuclear factor NF-kappa-B p105 subunit (Homo sapiens) (P19838 whole entry, looked up): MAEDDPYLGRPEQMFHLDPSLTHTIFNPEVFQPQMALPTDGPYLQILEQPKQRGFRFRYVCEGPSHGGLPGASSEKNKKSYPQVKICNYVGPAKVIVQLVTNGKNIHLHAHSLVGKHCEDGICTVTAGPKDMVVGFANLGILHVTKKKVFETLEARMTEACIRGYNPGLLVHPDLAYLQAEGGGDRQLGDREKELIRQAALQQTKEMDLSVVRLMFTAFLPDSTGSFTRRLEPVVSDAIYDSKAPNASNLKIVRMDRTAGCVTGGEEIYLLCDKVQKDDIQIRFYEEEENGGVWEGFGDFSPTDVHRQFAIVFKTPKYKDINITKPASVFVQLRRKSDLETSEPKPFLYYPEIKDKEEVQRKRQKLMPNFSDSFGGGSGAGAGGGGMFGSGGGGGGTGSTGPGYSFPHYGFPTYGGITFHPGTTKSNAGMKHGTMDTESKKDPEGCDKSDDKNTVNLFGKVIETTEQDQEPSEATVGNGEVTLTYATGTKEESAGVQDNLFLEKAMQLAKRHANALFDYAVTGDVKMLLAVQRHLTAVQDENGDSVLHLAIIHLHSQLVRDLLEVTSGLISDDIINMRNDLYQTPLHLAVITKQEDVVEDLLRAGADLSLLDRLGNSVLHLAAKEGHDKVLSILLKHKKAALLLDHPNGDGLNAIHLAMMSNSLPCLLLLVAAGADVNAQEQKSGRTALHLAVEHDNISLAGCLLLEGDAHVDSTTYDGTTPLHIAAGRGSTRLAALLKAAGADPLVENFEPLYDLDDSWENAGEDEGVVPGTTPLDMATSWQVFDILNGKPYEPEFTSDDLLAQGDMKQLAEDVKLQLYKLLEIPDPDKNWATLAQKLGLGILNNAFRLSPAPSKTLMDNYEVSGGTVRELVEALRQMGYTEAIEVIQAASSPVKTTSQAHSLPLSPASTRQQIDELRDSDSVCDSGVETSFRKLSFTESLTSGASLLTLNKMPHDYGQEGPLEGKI

In the case of `O=C(O)C1(c2ccc3c(c2)OC[C@H](Cc2ccc(-c4ccccc4)cc2)[C@H]3O)CCCC1`, the outcome is “inactive” in the test with MYC, MYC (gene 4609); “inactive” in test [1]; “inactive” in test [6]; “inactive” in test [8]; “inactive” in test [9]; “inactive” in [11]. Further, the compound was classed as inactive in test [12], in test [14], in [15], in [16] and in [17]. For the same compound, the concentration at half-maximal activity (AC50) in [2] was 50 µM (active); in test [3] it was 76 µM (active); in [4], 80.5 µM (active); in [5] it was 91.5 µM (active); in [7], 11.4 µM (active); in [10], 81.6 µM (active). For the same compound, the AC50 was 77.5 µM (active) in test [13] and 78.8 µM (active) with TIMP1, TIMP1 (gene 7076).
As to `CC(C)(C)c1ccccc1O`, the outcome is “inactive” with MYC, MYC (gene 4609); “inactive” in [1]; “inactive” in test [2]; “inactive” in test [3]; “inactive” in test [4]; “inactive” in [5]. Besides, the compound was called inactive in test [6], in test [7], in test [8], in test [9], in [10] and in test [11]. The outcome in test [12] is “inactive”; in test [13], “inactive”; in the test with TIMP1, TIMP1 (gene 7076), “inactive”; in [14] it was “inactive”; in test [15] it was “inactive”; in [17], “inactive”. The AC50 in test [16] was 4.14 µM (active).
`CN(C)C(=S)S`: the outcome was “inactive” with MYC, MYC (gene 4609); “inactive” in test [1]; “inactive” in test [2]; “inactive” in test [4]; “inactive” in test [5]; “inactive” in test [6]. Besides, the compound was called inactive in test [7], in test [8], in [9], in [10], in test [11] and in [12]. The outcome in [13] is “inactive”; in the test with TIMP1, TIMP1 (gene 7076), “inactive”; in [14], “inactive”; in test [15], “inactive”; in test [16], “inactive”; in test [17], “inactive”.
